Article PMC5540273 (PLoS ONE, 2017)

tested on: TLK2; details: concentration: 1 μM,replicates: in singlicate; n = 1
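Further: KINOMEscan kinase panel screen.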

| Compound | %Inh |
| --- | --- |
| CN1CCN(CCCNc2nccc(-c3c(-c4ccc(F)cc4)nn4cc(C(N)=O)ccc34)n2)CC1 [GW622475] | 0% |
| C[C@@H]1CNc2c(sc3ccc4nc(-c5ccc(O)cc5)ccc4c23)C(=O)N1 | 0% |
| CCn1c(-c2nonc2N)nc2cncc(Br)c21 [SB-738004] | 6% |
| C[C@@H]1CCN(C(=O)N2CCCC2)C[C@@H]1N(C)c1ncnc2[nH]ccc12 | 0% |
| CS(=O)c1ccc(-c2coc3ccc(-c4n[nH]c(=O)o4)cc23)cc1 (centres unmarked) | 0% |
| CCn1c(-c2nonc2N)nc2cncc(CNC3CCNCC3)c21.Cl [SB-747651] | 0% |
| C[C@@H](Oc1cc(-n2cnc3cc(-c4cnn(C)c4)ccc32)sc1C(N)=O)c1ccccc1Cl [GSK580432] | 0% |
| CN1CCN(CCNc2nc3cc(Oc4ccc(NC(=O)Nc5cc(C(F)(F)F)ccc5F)cc4)ccc3[nH]2)CC1.Cl.Cl [GW768504] | 2% |
| CCNCC(Cc1ccccc1)NC(=O)c1cc(Br)c(-c2ccnc3[nH]ccc23)s1.Cl.Cl (centres unmarked) [GSK1383280] | 16% |
| CCCC(=O)Nc1n[nH]c2ncccc12 [SB-601436] | 0% |
| COc1cccc(C2=C(Nc3cccc(Cl)c3)C(=O)NC2=O)c1 [SB-341556] | 29% |
| C[C@@H]1CNc2c(sc3ccc4nc(-c5ccncc5)ccc4c23)C(=O)N1 | 0% |
| CC(=O)c1c(-c2ccncc2)[nH]c(-c2ccncc2)c1C [GW493036] | 0% |
| CCN1CCN(CCCC(=O)Nc2n[nH]c3nc(-c4ccc(O)cc4)c(Br)cc23)CC1 [SB-731579] | 0% |
| O=c1[nH]cc(-c2ccc(O)cc2)c2sc(-c3ccncc3)cc12 [GSK1033723] | 0% |
| Nc1nccc(-c2ccc3c(N)n[nH]c3c2)n1 [GSK1034945] | 0% |
| COC(=O)c1cccc(NC(=O)NC2CCN(c3ccnc(NCc4ccc(F)cc4)n3)CC2)c1 [GSK1379860] | 0% |
| COc1cc2nccc(Nc3ccc(Oc4ccccc4)cc3)c2cc1OC.Cl [GI261656] | 0% |
| Cn1ccc2ncnc(Oc3ccc(NC(=O)Nc4cccc(C(F)(F)F)c4)c(Cl)c3)c21 | 0% |

| Compound | %Inh |
| --- | --- |
| CNC(=O)c1ccccc1Nc1nc(Nc2cccc(CS(C)(=O)=O)c2)ncc1C.O=CO [GSK1520489] | 0% |
| Cc1cccc2c(-c3ccncc3)c(-c3ccc(F)cc3)nn12.Cl [GW461487] | 2% |
| Cc1nnc(-c2ccc3occ(-c4ccc(S(C)=O)cc4)c3n2)o1 (centres unmarked) | 0% |
| OCCn1cc(-c2cnc3nnn(Cc4ccc5ncccc5c4)c3n2)cn1 | 0% |
| COC(=O)c1cccc(NC(=O)NC2CCN(c3ccnc(Nc4cc(OC)c(OC)c(OC)c4)n3)C2)c1 (centres unmarked) [GSK1379767] | 15% |
| O=C(Nc1cccc(C(F)(F)F)c1)c1cccc(Oc2ccc3nccn3n2)c1 | 0% |
| Cc1cccc(-c2nc(Nc3ccncc3)c3sccc3n2)n1 [GW869641] | 9% |
| COc1cc2ncn(-c3cc(OCC4CCCCC4)c(C(N)=O)s3)c2cc1OC [GSK204559] | 12% |
| Cn1cc(-c2cccc3c(N)c(C(N)=O)nnc23)cn1 | 0% |
| NC(=O)Nc1sc(-c2ccc(F)cc2)cc1C(N)=O [GW789449] | 0% |
| c1ccc(Oc2ccc(Nc3ccnc4ccc(-c5ccccn5)cc34)cc2)cc1 [GW407034] | 0% |
| Cn1ccc2ncnc(Oc3ccc(NC(=O)Nc4cnn(C(C)(C)C)c4)c(Cl)c3)c21 | 0% |
| Cc1ccc(Nc2ccnc(Nc3ccc4c(c3)CS(=O)(=O)C4)n2)cc1O.Cl [GW579362] | 35% |
| Cc1ccc(C(=O)Nc2ccc(Oc3ccc4nc(NC(=O)C5CC5)cn4c3)c(F)c2)c(=O)n1-c1ccccc1 | 0% |
| CC(C(=O)NC1CCN(c2ccnc(Nc3ccc(F)cc3)n2)C1)c1ccc(Cl)cc1 (centres unmarked) [GSK1379713] | 0% |
| COC(=O)Nc1nc2cc(Oc3ccc(NC(=O)Nc4cc(C(F)(F)F)ccc4Cl)cc3)ccc2[nH]1.Cl [GW697465] | 0% |
| CCOC(=O)N1CCC(n2cnc(-c3ccc(F)cc3)c2-c2ccnc(N)n2)CC1 [SB-219952] | 2% |
| Cn1ccc2ncnc(Oc3ccc(NC(=O)Nc4cc(C(C)(C)C)on4)c(Cl)c3)c21 | 0% |

tested on: TNIK; details: concentration: 1 μM,replicates: in singlicate; n = 1

| Compound | %Inh |
| --- | --- |
| CN1CCN(CCCNc2nccc(-c3c(-c4ccc(F)cc4)nn4cc(C(N)=O)ccc34)n2)CC1 [GW622475] | 76% |
| C[C@@H]1CNc2c(sc3ccc4nc(-c5ccc(O)cc5)ccc4c23)C(=O)N1 | 42% |
| CCn1c(-c2nonc2N)nc2cncc(Br)c21 [SB-738004] | 18% |
| C[C@@H]1CCN(C(=O)N2CCCC2)C[C@@H]1N(C)c1ncnc2[nH]ccc12 | 14% |
| CS(=O)c1ccc(-c2coc3ccc(-c4n[nH]c(=O)o4)cc23)cc1 (centres unmarked) | 0% |
| CCn1c(-c2nonc2N)nc2cncc(CNC3CCNCC3)c21.Cl [SB-747651] | 0% |
| C[C@@H](Oc1cc(-n2cnc3cc(-c4cnn(C)c4)ccc32)sc1C(N)=O)c1ccccc1Cl [GSK580432] | 48% |
| CN1CCN(CCNc2nc3cc(Oc4ccc(NC(=O)Nc5cc(C(F)(F)F)ccc5F)cc4)ccc3[nH]2)CC1.Cl.Cl [GW768504] | 0% |
| CCNCC(Cc1ccccc1)NC(=O)c1cc(Br)c(-c2ccnc3[nH]ccc23)s1.Cl.Cl (centres unmarked) [GSK1383280] | 50% |
| CCCC(=O)Nc1n[nH]c2ncccc12 [SB-601436] | 0% |
| COc1cccc(C2=C(Nc3cccc(Cl)c3)C(=O)NC2=O)c1 [SB-341556] | 0% |
| C[C@@H]1CNc2c(sc3ccc4nc(-c5ccncc5)ccc4c23)C(=O)N1 | 0% |
| CC(=O)c1c(-c2ccncc2)[nH]c(-c2ccncc2)c1C [GW493036] | 0% |
| CCN1CCN(CCCC(=O)Nc2n[nH]c3nc(-c4ccc(O)cc4)c(Br)cc23)CC1 [SB-731579] | 7% |
| O=c1[nH]cc(-c2ccc(O)cc2)c2sc(-c3ccncc3)cc12 [GSK1033723] | 4% |
| Nc1nccc(-c2ccc3c(N)n[nH]c3c2)n1 [GSK1034945] | 2% |
| COC(=O)c1cccc(NC(=O)NC2CCN(c3ccnc(NCc4ccc(F)cc4)n3)CC2)c1 [GSK1379860] | 0% |
| COc1cc2nccc(Nc3ccc(Oc4ccccc4)cc3)c2cc1OC.Cl [GI261656] | 0% |
| Cn1ccc2ncnc(Oc3ccc(NC(=O)Nc4cccc(C(F)(F)F)c4)c(Cl)c3)c21 | 18% |

| Compound | %Inh |
| --- | --- |
| CNC(=O)c1ccccc1Nc1nc(Nc2cccc(CS(C)(=O)=O)c2)ncc1C.O=CO [GSK1520489] | 62% |
| Cc1cccc2c(-c3ccncc3)c(-c3ccc(F)cc3)nn12.Cl [GW461487] | 7% |
| Cc1nnc(-c2ccc3occ(-c4ccc(S(C)=O)cc4)c3n2)o1 (centres unmarked) | 1% |
| OCCn1cc(-c2cnc3nnn(Cc4ccc5ncccc5c4)c3n2)cn1 | 0% |
| COC(=O)c1cccc(NC(=O)NC2CCN(c3ccnc(Nc4cc(OC)c(OC)c(OC)c4)n3)C2)c1 (centres unmarked) [GSK1379767] | 0% |
| O=C(Nc1cccc(C(F)(F)F)c1)c1cccc(Oc2ccc3nccn3n2)c1 | 0% |
| Cc1cccc(-c2nc(Nc3ccncc3)c3sccc3n2)n1 [GW869641] | 55% |
| COc1cc2ncn(-c3cc(OCC4CCCCC4)c(C(N)=O)s3)c2cc1OC [GSK204559] | 58% |
| Cn1cc(-c2cccc3c(N)c(C(N)=O)nnc23)cn1 | 5% |
| NC(=O)Nc1sc(-c2ccc(F)cc2)cc1C(N)=O [GW789449] | 33% |
| c1ccc(Oc2ccc(Nc3ccnc4ccc(-c5ccccn5)cc34)cc2)cc1 [GW407034] | 0% |
| Cn1ccc2ncnc(Oc3ccc(NC(=O)Nc4cnn(C(C)(C)C)c4)c(Cl)c3)c21 | 72% |
| Cc1ccc(Nc2ccnc(Nc3ccc4c(c3)CS(=O)(=O)C4)n2)cc1O.Cl [GW579362] | 68% |
| Cc1ccc(C(=O)Nc2ccc(Oc3ccc4nc(NC(=O)C5CC5)cn4c3)c(F)c2)c(=O)n1-c1ccccc1 | 18% |
| CC(C(=O)NC1CCN(c2ccnc(Nc3ccc(F)cc3)n2)C1)c1ccc(Cl)cc1 (centres unmarked) [GSK1379713] | 0% |
| COC(=O)Nc1nc2cc(Oc3ccc(NC(=O)Nc4cc(C(F)(F)F)ccc4Cl)cc3)ccc2[nH]1.Cl [GW697465] | 0% |
| CCOC(=O)N1CCC(n2cnc(-c3ccc(F)cc3)c2-c2ccnc(N)n2)CC1 [SB-219952] | 32% |
| Cn1ccc2ncnc(Oc3ccc(NC(=O)Nc4cc(C(C)(C)C)on4)c(Cl)c3)c21 | 92.5% |
